# According to PubChem BioAssay (NCI):
# About 83,000 compounds went through this panel and 20% of them were active in at least one assay; those are over-represented in the sample as a whole.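 The test compound was applied at a single concentration to cells in 96-well plates for 48 hours, and percent growth was recorded.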 Unmarked numbers belong to inactive results. Activity calls are given as the source filed them. Rule for the calls: active = growth percent below 10; inactive = the rest.
# Tested on: HL-60(TB) leukemia
# Test: NCI-60 one-dose screen, 48 h (100 = growth as untreated, 0 = no growth, -100 = all killed)
# Conditions: 10 µM unless noted
row,SMILES,growth
1,N=c1c(S(=O)(=O)c2ccccc2)cc2c(=O)n3ccccc3nc2n1C1CCCC1,104%
2,CCN(CC)CCNC(=O)c1c(C)[nH]c(/C=C2\C(=O)Nc3ccc(F)cc32)c1C,-23% (active)
3,COc1cnc2c(c1)C(=O)c1c-2n(CCCN2CCC(N)CC2)c(=O)c2cc([N+](=O)[O-])ccc12,44.3%
4,O=C1Nc2ccc(Cl)cc2/C1=N/N=C(c1ccccc1)c1ccccc1,91.4%
5,COc1ccc2[nH]c(O)c(/C=c3/cc4c(c(-c5ccc(F)cc5)n3)=Nc3ccccc3-4)c2c1,92.5%
6,CC(C)(C)C(=O)/C=C/c1ccc([N+](=O)[O-])cc1,75.2%
7,CCN(CCNc1ccc(C)c2sc3cc(Cl)ccc3c(=O)c12)CC(C)(C)O,81.4%
8,COC(=O)/C=C1\Sc2cc(F)ccc2NC1=O,97.7%
9,C=C1C(=O)O[C@H]2[C@H]1CC/C(COC(=O)C(=O)c1c[nH]c3ccc(Cl)cc13)=C\CC[C@@]1(C)O[C@@H]21,-44.6% (active)
10,CN1COc2ccc3ccccc3c2C1,93.2%
11,Nc1ccc2c(c1)Cc1cc(NC(=O)C(F)(F)F)ccc1-2,98.4%
12,Nc1nc(CSc2n[nH]c(N)n2)nc(Nc2ccccc2)n1,92.7%
13,O=C1COc2ccccc2C(=O)N1CCCCNc1ccccc1,-36.5% (active)
14,O=C(Cc1n[nH]c(=O)c2ccccc12)OCc1c(Cl)cccc1Cl,33.7%
15,CC(C)CCSc1nc(-c2ccc(F)cc2)c(C#N)c(N2CCCCC2)n1,73.1%
16,COc1ccc2nc(-c3ccc(Cl)cc3)cc(-c3nnc(SCC(=O)Nc4ccc(C(C)=O)cc4)n3-c3ccccc3)c2c1,99.3%
17,COc1ccc(N(c2nc(-c3ccc([N+](=O)[O-])cc3)cs2)C(C)C)cc1,90.1%
18,CCCc1cc(CCC)n2nc(N)nc2n1,105%
19,Brc1ccc(-c2csc(Nc3ccccn3)n2)cc1,79.2%
20,O=C1/C(=C/c2ccccc2F)CN(C(=O)C(Cl)Cl)C/C1=C\c1ccccc1F,-30.7% (active)

row,SMILES,growth
1,COc1cccc(CCN2C(=O)CCC3=C2CCC3=O)c1,99.9%
2,COC1=C(OC)C(=O)C=CC1=O,60.8%
3,Cc1cc2nc(NC(=O)CN3CCN(CCN4C(=O)c5cccc6cccc(c56)C4=O)CC3)sc2cc1C,52.3%
4,CC(=O)n1nc(C(=O)OC(C)(C)C)c2cc(F)c(F)cc21,103%
5,CCCN1CC(c2ccc(OC)c(OC)c2)=C(c2cn(C(=O)OCC)c3ccccc23)C1=O,33.2%
6,Nc1nc(-c2ccccc2)cs1,115%
7,COc1cccc2c(N=NC(=O)c3ccc(S(N)(=O)=O)cc3)c(O)[nH]c12,98.4%
8,CCCCNNC(=O)c1ccc(Br)cc1,18.3%
9,CCCCCCCCNC(=O)[C@@H](N)CSCOC(C)=O,83.6%
10,CC(=O)Nc1ccc([I+]c2ccc([N+](=O)[O-])cc2)cc1,109%
11,N=c1c2c(=N)n3c(nc2nc2n1-c1ccccc1Sc1ccccc1-2)sc1cc(Cl)ccc13,50.3%
12,COC(=O)C(Br)(C(=O)OC)C(Br)C(Br)C(Br)c1ccccc1 (centres undefined),7.57% (active)
13,NNC(=O)CCCCl,102%
14,O=C(Nc1cccc(-n2ccc3c(NC(=O)c4ccccc4)ncnc32)c1)Nc1ccc(Cl)c(C(F)(F)F)c1,-1.92% (active)
15,CCOC(=O)C1C(=O)OC2CCCCC21 (centres undefined),98.5%
16,CNS(=O)(=O)c1cccc(-c2ccc3c4c(n(C)c(=O)c3c2)-c2ccccc2C4=O)c1,-4.99% (active)
17,C/C(=N\Nc1nc(C)cs1)c1cc2ccccc2o1,83.4%
18,O=C(CSc1nc2ccc([N+](=O)[O-])cc2[nH]1)Nc1cccc(Cl)c1,16.9%
19,O=C(CSc1nnc(-c2cc(-c3ccccc3)nc3ccccc23)o1)c1ccc(Br)cc1,99.4%
